The first test has as its target ENTHD1. Kind of test: pooled miR-30 sensor sort-seq; sequence = guide strand. The settings on record: shRNA.
In the case of TTACAATCTCCTTCACTCGGTC, the sensor-assay potency score (higher = more potent) is 0.0777.
On the same count and under the same terms, the same measure for TAGAAGACAACTGTTGATGGGA: 0.377; for TACTTGACCAACATGCTGGTAA: 0.494; for TAGAAAACAATATAGAGTGGGA: 0.012.
Still for that read-out and setting: under TATACTTCTTCTCTGAAGCAGA stands -0.435.
Same read-out and setting: the same measure for TTAAGTTCTTGGATCACTGTGC: 0.62; for TATTTGTAAAGATACCATCTGA: -0.616; for TTGTGAACTATTCAGACTCATG: -1.36.
For TTATCATCCATCTGAATGCTGG, the sensor-assay potency score (higher = more potent) was -0.718.

For a further test, the target named is ENTPD8. The description is as above. Conditions: shRNA.
In the case of TTGACCAGCGTCCCCAAGCCGT, the sensor-assay potency score (higher = more potent) is -1.42.
Consider TAGACGCTGTAGTCGGAGCCGT, for which the sensor-assay potency score (higher = more potent) was -0.675.
Still for that read-out and setting: under TTCAACTGTGAGGTTCTGGGGG stands 0.121.
Still for that read-out and setting: under TCAACTGTGAGGTTCTGGGGGA stands 0.228; under TCAGCATCTGGTCCCGTCCAAA, -1.74.
The same measure, in the same setting: the same measure for TCAAACACGATCCCAAACTTGA: -0.982; for TAGTCGGAGCCGTAGAGGCGAA: -1.54.
In turn, TAGTTGACAGTGATCCAACCAA gave a sensor-assay potency score (higher = more potent) of 0.0426.
The same measure, in the same setting: under TAGCCGCTGAGGTAGCACGGGT stands -0.869; under TAGCTGTGAGTGTAGACGCTGT, 0.245.
Still for that read-out and setting: the same measure for TTGCCTGTCCCTTCAACTGTGA: -0.84.

The next test has as its target EPAS1. The description is as above. Conditions: shRNA.
TAGAACACCTCCGTCTCCTTGC: the sensor-assay potency score (higher = more potent) was 0.306.
Sequence TTTCAGGTACAAGTTGTCCATC showed a sensor-assay potency score (higher = more potent) of -1.4.
On the same count and under the same terms, under TTCAGCTTCAGCTTGTTGGAGA stands -0.377.
Same read-out and setting: the same measure for TTTGTCATGGCACTGAAGCAGT: -0.635.
TAGAAGTCATTGAAGGTGGGGA registered a sensor-assay potency score (higher = more potent) of 0.421.
Still for that read-out and setting: the same measure for TTTGGCAACAACAATAACGAGG: -0.434.
Same read-out and setting: under TTGTGTGTTCGCAGGAAGCTGA stands -0.595; under TTGCTCTTCATACTCCAGCTGT, -0.454; under TTTAAGAACATTTCAGAACAGG, -0.533.
TCACACATGATGATGAGGCAGG: the sensor-assay potency score (higher = more potent) is -0.0655.
On the same count and under the same terms, under TTGAACAGGGATTCAGTCTGGT stands 0.262.
In turn, TTAGAAGTCATTGAAGGTGGGG gave a sensor-assay potency score (higher = more potent) of 0.712.
Still for that read-out and setting: under TTCACCTCACAGTCATATCTGG stands -0.278; under TAGTATGGACAGTTGTGTGTGA, -0.0372; under TTGAGGTTGACAGTACGGCCTC, -0.329.
The same measure, in the same setting: under TCTGTGGACATGTCTTTGCTTT stands -0.503; under TAGTTGACACACATGATGCACT, -0.913.
Still for that read-out and setting: the same measure for TTTTCTGACAGAAAGATCATGT: 0.329; for TTCATGTCCATGCTGTGGCGGC: -0.685.
For TTGTTGTAGACTTTCACCTGGC, the sensor-assay potency score (higher = more potent) is 0.403.

Values taken from the OligoGym collection.
Also: reference of the scale not given here.
